# Source: publication PMC8384837, “Expanding the binding specificity for RNA recognition by a PUF domain”
# How the values were obtained:
# Assay in all cases: yeast three-hybrid, YBZ-1, SC-Leu-His + 0.5 mM 3-AT, 4 days
# Details in all cases: tags: N-Gal4 AD-HA kept; label: inside an RPR1-promoter hybrid RNA with tandem MS2 sites; ssRNA
# [1] = target: PUM1 PUF domain R3-LRR (Homo sapiens, UniProt Q14671 828-1176, C935L;Q939R)
# Method in brief: (§1)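 Pumilio-1 PUF domain libraries, randomized (NNK) at the three base-contacting residues of each repeat, were co-expressed with matching RNA elements from a centromeric plasmid in strain YBZ-1 (LexA–MS2 coat fusion, HIS3 reporter). Transformants were plated on SC-Leu (input) and SC-Leu-His + 0.5 mM 3-AT (selection) for four days, and repeat regions were PCR-amplified and Illumina-sequenced. The interaction score is the log2 change in variant frequency from input to selection, with pseudocount 1 where absent.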
# [2] = target: PUM1 PUF domain R3-LHA (Homo sapiens, UniProt Q14671 828-1176, C935L;R936H;Q939A)
# Method in brief: as §1
# [3] = target: PUM1 PUF domain R5-SGV (Homo sapiens, UniProt Q14671 828-1176, C1007S;R1008G;Q1011V)
# PUM1 PUF domain R5-SGV, sequence (Q14671 828-1176 C1007S/R1008G/Q1011V): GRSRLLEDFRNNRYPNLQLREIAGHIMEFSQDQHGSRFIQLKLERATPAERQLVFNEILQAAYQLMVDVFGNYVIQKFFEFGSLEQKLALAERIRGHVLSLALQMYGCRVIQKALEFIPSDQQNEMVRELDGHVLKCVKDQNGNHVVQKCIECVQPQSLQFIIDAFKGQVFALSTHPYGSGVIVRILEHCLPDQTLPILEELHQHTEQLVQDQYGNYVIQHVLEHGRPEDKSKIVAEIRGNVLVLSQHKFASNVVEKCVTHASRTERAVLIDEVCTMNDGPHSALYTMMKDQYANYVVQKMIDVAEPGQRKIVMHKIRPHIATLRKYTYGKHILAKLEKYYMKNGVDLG
# Method in brief: as §1
# [4] = target: PUM1 PUF domain R5-DHL (Homo sapiens, UniProt Q14671 828-1176, C1007D;R1008H;Q1011L)
# PUM1 PUF domain R5-DHL, sequence (Q14671 828-1176 C1007D/R1008H/Q1011L): as the sequence (Q14671 828-1176 C1007S/R1008G/Q1011V) above, with S180D, G181H, V184L counted along it
# Method in brief: as §1
# [5] = target: PUM1 PUF domain R5-PRE (Homo sapiens, UniProt Q14671 828-1176, C1007P;Q1011E)
# PUM1 PUF domain R5-PRE, sequence (Q14671 828-1176 C1007P/Q1011E): as the sequence (Q14671 828-1176 C1007S/R1008G/Q1011V) above, with S180P, G181R, V184E counted along it
# Method in brief: as §1
# [6] = target: PUM1 PUF domain R3-YSV (Homo sapiens, UniProt Q14671 828-1176, C935Y;R936S;Q939V)
# PUM1 PUF domain R3-YSV, sequence (Q14671 828-1176 C935Y/R936S/Q939V): as the sequence (Q14671 828-1176 C1007S/R1008G/Q1011V) above, with C108Y, R109S, Q112V, S180C, G181R, V184Q counted along it
# Method in brief: as §1
# [7] = target: PUM1 PUF domain R1-KWM (Homo sapiens, UniProt Q14671 828-1176, S863K;R864W;Q867M)
# Method in brief: as §1
# [8] = target: PUM1 PUF domain R1-GRH (Homo sapiens, UniProt Q14671 828-1176, S863G;Q867H)
# Method in brief: as §1
# [9] = target: PUM1 PUF domain R1-KGL (Homo sapiens, UniProt Q14671 828-1176, S863K;R864G;Q867L)
# PUM1 PUF domain R1-KGL, sequence (Q14671 828-1176 S863K/R864G/Q867L): as the sequence (Q14671 828-1176 C1007S/R1008G/Q1011V) above, with S36K, R37G, Q40L, S180C, G181R, V184Q counted along it
# Method in brief: as §1
# [10] = target: PUM1 PUF domain R5-DKR (Homo sapiens, UniProt Q14671 828-1176, C1007D;R1008K;Q1011R)
# PUM1 PUF domain R5-DKR, sequence (Q14671 828-1176 C1007D/R1008K/Q1011R): as the sequence (Q14671 828-1176 C1007S/R1008G/Q1011V) above, with S180D, G181K, V184R counted along it
# Method in brief: as §1
# [11] = target: PUM1 PUF domain R5-RAN (Homo sapiens, UniProt Q14671 828-1176, C1007R;R1008A;Q1011N)
# PUM1 PUF domain R5-RAN, sequence (Q14671 828-1176 C1007R/R1008A/Q1011N): as the sequence (Q14671 828-1176 C1007S/R1008G/Q1011V) above, with S180R, G181A, V184N counted along it
# Method in brief: as §1
# [12] = target: PUM1 PUF domain R5-KGV (Homo sapiens, UniProt Q14671 828-1176, C1007K;R1008G;Q1011V)
# PUM1 PUF domain R5-KGV, sequence (Q14671 828-1176 C1007K/R1008G/Q1011V): as the sequence (Q14671 828-1176 C1007S/R1008G/Q1011V) above, with S180K counted along it
# Method in brief: as §1
# [13] = target: PUM1 PUF domain R3-DWS (Homo sapiens, UniProt Q14671 828-1176, C935D;R936W;Q939S)
# PUM1 PUF domain R3-DWS, sequence (Q14671 828-1176 C935D/R936W/Q939S): as the sequence (Q14671 828-1176 C1007S/R1008G/Q1011V) above, with C108D, R109W, Q112S, S180C, G181R, V184Q counted along it
# Method in brief: as §1
# [14] = target: PUM1 PUF domain R4-EPR (Homo sapiens, UniProt Q14671 828-1176, N971E;H972P;Q975R)
# PUM1 PUF domain R4-EPR, sequence (Q14671 828-1176 N971E/H972P/Q975R): as the sequence (Q14671 828-1176 C1007S/R1008G/Q1011V) above, with N144E, H145P, Q148R, S180C, G181R, V184Q counted along it
# Method in brief: as §1
# [15] = target: PUM1 PUF domain R4-RCG (Homo sapiens, UniProt Q14671 828-1176, N971R;H972C;Q975G)
# Method in brief: as §1
# [16] = target: PUM1 PUF domain R4-APS (Homo sapiens, UniProt Q14671 828-1176, N971A;H972P;Q975S)
# Method in brief: as §1
# [17] = target: T1, PUM1 PUF domain R6-SWC (Homo sapiens, UniProt Q14671 828-1176, N1043S;Y1044W;Q1047C)
# T1 sequence: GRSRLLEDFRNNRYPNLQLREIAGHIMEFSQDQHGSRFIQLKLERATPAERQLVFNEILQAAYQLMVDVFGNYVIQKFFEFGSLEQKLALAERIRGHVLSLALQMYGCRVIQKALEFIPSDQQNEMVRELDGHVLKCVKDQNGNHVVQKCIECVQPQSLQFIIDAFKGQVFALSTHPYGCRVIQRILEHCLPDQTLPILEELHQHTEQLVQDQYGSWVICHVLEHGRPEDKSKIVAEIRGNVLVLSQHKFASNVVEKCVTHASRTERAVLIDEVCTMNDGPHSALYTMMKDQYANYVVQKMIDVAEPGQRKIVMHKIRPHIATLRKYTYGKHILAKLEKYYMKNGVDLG
# Method in brief: as §1
# [18] = target: PUM1 PUF domain R8-KKR (Homo sapiens, UniProt Q14671 828-1176, N1122K;Y1123K;Q1126R)
# Method in brief: as §1
# [19] = target: PUM1 PUF domain R4-VGI (Homo sapiens, UniProt Q14671 828-1176, N971V;H972G;Q975I)
# Method in brief: as §1
# [20] = target: PUM1 PUF domain R5-DFP (Homo sapiens, UniProt Q14671 828-1176, C1007D;R1008F;Q1011P)
# PUM1 PUF domain R5-DFP, sequence (Q14671 828-1176 C1007D/R1008F/Q1011P): as the sequence (Q14671 828-1176 C1007S/R1008G/Q1011V) above, with S180D, G181F, V184P counted along it
# Method in brief: as §1
# PUM1 PUF domain R3-LRR, sequence (Q14671 828-1176 C935L/Q939R): as the sequence (Q14671 828-1176 C1007S/R1008G/Q1011V) above, with C108L, Q112R, S180C, G181R, V184Q counted along it
sequence,measurement,setting,value
GGCUAGAACUAGUGGAUCCCCCGGCGCCCGGCGGCUCGAGCCCGGGUAAGUGUAAUUAGUCUGCAUGCCGCCGGGCGCCAUGCCUGCAGGUCGACUCUAGAAAACAUG,binding signal,[1],0.21 log2 enrichment (interaction score)
same,binding signal,[2],3.56 log2 enrichment (interaction score)
GGCUAGAACUAGUGGAUCCCCCGGCGCCCGGCGGCUCGAGCCCGGGUAAGUGUGAAUAGUCUGCAUGCCGCCGGGCGCCAUGCCUGCAGGUCGACUCUAGAAAACAUG,binding signal,[3],2.69 log2 enrichment (interaction score)
same,binding signal,[4],2.54 log2 enrichment (interaction score)
same,binding signal,[5],3.8 log2 enrichment (interaction score)
GGCUAGAACUAGUGGAUCCCCCGGCGCCCGGCGGCUCGAGCCCGGGUAAGUGUAAGUAGUCUGCAUGCCGCCGGGCGCCAUGCCUGCAGGUCGACUCUAGAAAACAUG,binding signal,[1],3.15 log2 enrichment (interaction score)
same,binding signal,[6],2.32 log2 enrichment (interaction score)
same,binding signal,[2],6.33 log2 enrichment (interaction score)
GGCUAGAACUAGUGGAUCCCCCGGCGCCCGGCGGCUCGAGCCCGGGUAAGUGUAAAUUGUCUGCAUGCCGCCGGGCGCCAUGCCUGCAGGUCGACUCUAGAAAACAUG,binding signal,[7],3.92 log2 enrichment (interaction score)
same,binding signal,[8],2.32 log2 enrichment (interaction score)
GGCUAGAACUAGUGGAUCCCCCGGCGCCCGGCGGCUCGAGCCCGGGUAAGUGUAAAUCGUCUGCAUGCCGCCGGGCGCCAUGCCUGCAGGUCGACUCUAGAAAACAUG,binding signal,[9],3.12 log2 enrichment (interaction score)
same,binding signal,[8],1.98 log2 enrichment (interaction score)
GGCUAGAACUAGUGGAUCCCCCGGCGCCCGGCGGCUCGAGCCCGGGUAAGUGUCAAUAGUCUGCAUGCCGCCGGGCGCCAUGCCUGCAGGUCGACUCUAGAAAACAUG,binding signal,[10],5.01 log2 enrichment (interaction score)
same,binding signal,[11],2.21 log2 enrichment (interaction score)
same,binding signal,[12],4.44 log2 enrichment (interaction score)
same,binding signal,[4],2.14 log2 enrichment (interaction score)
GGCUAGAACUAGUGGAUCCCCCGGCGCCCGGCGGCUCGAGCCCGGGUAAGUGUAAAUAGUCUGCAUGCCGCCGGGCGCCAUGCCUGCAGGUCGACUCUAGAAAACAUG,binding signal,[11],2.14 log2 enrichment (interaction score)
same,binding signal,[13],4.09 log2 enrichment (interaction score)
same,binding signal,[14],4.56 log2 enrichment (interaction score)
same,binding signal,[15],3.26 log2 enrichment (interaction score)
same,binding signal,[16],4.36 log2 enrichment (interaction score)
same,binding signal,[4],3.58 log2 enrichment (interaction score)
same,binding signal,[17],3.92 log2 enrichment (interaction score)
same,binding signal,[18],1.33 log2 enrichment (interaction score)
same,binding signal,[19],2.49 log2 enrichment (interaction score)
same,binding signal,[5],3.07 log2 enrichment (interaction score)
GGCUAGAACUAGUGGAUCCCCCGGCGCCCGGCGGCUCGAGCCCGGGUAAGUGUUAAUAGUCUGCAUGCCGCCGGGCGCCAUGCCUGCAGGUCGACUCUAGAAAACAUG,binding signal,[20],5.24 log2 enrichment (interaction score)
same,binding signal,[5],2.73 log2 enrichment (interaction score)
GGCUAGAACUAGUGGAUCCCCCGGCGCCCGGCGGCUCGAGCCCGGGUAAGUGUAUAUAGUCUGCAUGCCGCCGGGCGCCAUGCCUGCAGGUCGACUCUAGAAAACAUG,binding signal,[14],2.23 log2 enrichment (interaction score)
GGCUAGAACUAGUGGAUCCCCCGGCGCCCGGCGGCUCGAGCCCGGGUAAGCGUAAAUAGUCUGCAUGCCGCCGGGCGCCAUGCCUGCAGGUCGACUCUAGAAAACAUG,binding signal,[18],5.03 log2 enrichment (interaction score)
GGCUAGAACUAGUGGAUCCCCCGGCGCCCGGCGGCUCGAGCCCGGGUAAGUGUACAUAGUCUGCAUGCCGCCGGGCGCCAUGCCUGCAGGUCGACUCUAGAAAACAUG,binding signal,[14],3.74 log2 enrichment (interaction score)
same,binding signal,[16],1.86 log2 enrichment (interaction score)
GGCUAGAACUAGUGGAUCCCCCGGCGCCCGGCGGCUCGAGCCCGGGUAAGUGUAAAUGGUCUGCAUGCCGCCGGGCGCCAUGCCUGCAGGUCGACUCUAGAAAACAUG,binding signal,[9],1.8 log2 enrichment (interaction score)
same,binding signal,[7],1.15 log2 enrichment (interaction score)
